This is a sample that favours compounds with a hit; in the whole collection about 18% have one here.
TDP1 cell noCPT: qHTS for Inhibitors of human tyrosyl-DNA phosphodiesterase 1 (TDP1): qHTS in cells in absence of CPT | DT40 Tdp1-/- hTDP1 cells, no CPT, ATP luminescence, 48 h | Potency, µM (series often up to 46.2 µM), inactives show top-dose activity change, negative = growth inhibition, hits mostly inhibitors | 420,000 compounds, 15% hits | AID 686978, 2013; further: potency means the concentration at half of the fitted maximal effect; nearly all actives have a fitted effect of over 55% in size
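Chicken DT40 Tdp1-/- cells stably complemented with human TDP1 were seeded at 400 cells/well with DMSO in place of 20 nM camptothecin. After compound pinning, cells grew at least 48 hr at 37 °C; viability read by CellTiter-Glo luminescence.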
Six1-Eya2 blk: qHTS Assay for Inhibitors of the Six1/Eya2 Interaction. Homeobox protein SIX1 (Homo sapiens) + Protein phosphatase EYA2 (Homo sapiens), …. 360,000 compounds, 0.56% hits. AlphaScreen GST-Six1/His-Eya2 binding, biochemical; stronger effect = lower value. activity change, % (test concentration not listed); in the data active means activity change below about -65%; inconclusive means mostly about -30% to -63%
Target sequence (O00167 whole entry, looked up): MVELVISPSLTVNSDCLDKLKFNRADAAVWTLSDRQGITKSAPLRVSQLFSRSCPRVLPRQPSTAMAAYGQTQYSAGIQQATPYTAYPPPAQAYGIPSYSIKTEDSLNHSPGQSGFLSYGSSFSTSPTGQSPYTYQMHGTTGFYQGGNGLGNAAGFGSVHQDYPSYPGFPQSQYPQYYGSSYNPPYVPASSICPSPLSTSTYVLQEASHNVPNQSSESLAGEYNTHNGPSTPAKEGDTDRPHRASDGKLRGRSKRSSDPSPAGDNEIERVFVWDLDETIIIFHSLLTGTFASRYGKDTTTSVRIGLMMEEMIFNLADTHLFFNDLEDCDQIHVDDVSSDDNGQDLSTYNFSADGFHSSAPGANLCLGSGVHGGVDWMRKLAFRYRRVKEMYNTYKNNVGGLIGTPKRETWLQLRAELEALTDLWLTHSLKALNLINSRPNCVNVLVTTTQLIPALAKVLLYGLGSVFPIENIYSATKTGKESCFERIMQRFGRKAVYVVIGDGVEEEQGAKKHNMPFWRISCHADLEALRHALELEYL
Target sequence (Q15475 whole entry, looked up): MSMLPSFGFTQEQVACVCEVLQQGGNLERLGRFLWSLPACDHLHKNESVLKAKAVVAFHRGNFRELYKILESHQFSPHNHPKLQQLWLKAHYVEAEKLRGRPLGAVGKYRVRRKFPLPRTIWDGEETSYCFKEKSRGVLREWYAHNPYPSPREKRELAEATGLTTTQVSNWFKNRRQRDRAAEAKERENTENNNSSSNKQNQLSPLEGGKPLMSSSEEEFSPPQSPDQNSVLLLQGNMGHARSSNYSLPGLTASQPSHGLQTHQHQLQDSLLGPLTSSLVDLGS
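Homogeneous AlphaScreen proximity assay pairing GST-Six1 with His-tagged Eya2 (added as 5X mix: 250 nM and 500 nM) in 50 mM Tris pH 8.0, 300 mM NaCl, 1 mM TCEP. Glutathione donor and nickel acceptor beads; 1 h, 37 °C, dark.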
TDP1 cell CPT: qHTS for Inhibitors of human tyrosyl-DNA phosphodiesterase 1 (TDP1): qHTS in cells in presence of CPT | 420,000 compounds, 12% hits | AID 686979, 2013 | chicken DT40 Tdp1-/-;hTDP1 cells + 20 nM CPT, ATP luminescence, 48 h | Potency, µM (titrated, usually from 46.2 µM), for inactives: at the top dose activity change, negative = growth inhibition, hits mostly inhibitors; further: potency means the concentration at half of the fitted maximal effect; nearly all actives have a fitted effect of over 55% in size
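Cell growth measured by CellTiter-Glo luminescence after a minimum 48 h, 37 C compound exposure with 20 nM CPT in Tdp1-knockout DT40 cells stably expressing hTDP1, seeded 400/well; qHTS titration format.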
TDP1 inh: qHTS Assay for Inhibitors of Tyrosyl-DNA Phosphodiesterase (TDP1); Tyrosyl-DNA phosphodiesterase 1 (Homo sapiens), Q9NUW8; recombinant TDP1, AlphaScreen DNA substrate cleavage; Potency, µM (highest dose often 130 µM), for inactives: at the highest dose activity change, negative = inhibition, actives largely listed as inhibitors; 350,000 compounds, 0.28% hits; further: potency means the concentration at half of the fitted maximal effect; nearly all actives have a fitted effect of over 40% in size
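Recombinant E. coli-expressed Tdp1 (1 nM) preincubated with compound 15 min at RT, then 5'-biotin/3'-phosphotyrosine-FITC DNA substrate (15 nM) added for 5 min. AlphaScreen beads (10 ug/ml) added, 10 min RT; tyrosine-FITC cleavage read as signal loss.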
CtBP-E1A inh: qHTS Assay for Inhibitors of the CtBP/E1A Interaction | CtBP / adenovirus E1A interaction (AlphaScreen) | AlphaScreen GST-E1A/His-CtBP binding, 1536-well; stronger effect = lower value | activity change, % (concentration not given with the values) | 340,000 compounds, 0.49% hits | AID 651724, 2012; in the data active means activity change below about -65%; inconclusive means mostly about -30% to -63%
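GST-E1A and His-tagged CtBP (125 nM each as 5X stock) were preincubated with pin-transferred compound for 2 h at 37 °C in the dark, then glutathione donor and nickel acceptor beads were added for 1 h before AlphaScreen reading.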
IL-1B inflam inh: qHTS for Inhibitors of Inflammasome Signaling: IL-1-beta AlphaLISA Primary Screen; THP-1 LPS/ATP IL-1B secretion, AlphaLISA, 16 h; stronger effect = lower value; activity change, % at 57.5 µM; 360,000 compounds, 4.7% hits; AID 743279, 2014; in the data active means activity change below about -50%; inconclusive means mostly about -30% to -49%
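THP-1 cells pretreated 1 hr with compounds (up to 57.5 uM final), then stimulated with LPS (250 ng/mL final) plus ATP (1.25 mM final); secreted IL-1B measured by AlphaLISA after 16 hr, decreased signal indicating inhibition.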
Starred values were filed as active, the others as inactive; ? = inconclusive; · = no result given; [ ] = dose if it differs, or a comment. Unless noted, the call rests on the fitted dose curve; in most records, active means well fitted curve in the direction sought with a large enough effect; inconclusive means small, poorly fitted or top-dose-only effect, or another doubt; inactive means no such curve, though single readings can be large; an effect the other way counts as inactive or inconclusive. On the % scale 0 is the no-effect control and ±100 the full control effect.

SMILES | TDP1 cell noCPT | Six1-Eya2 blk | TDP1 cell CPT | TDP1 inh | CtBP-E1A inh | IL-1B inflam inh
CC(=O)c1ccc(S(=O)(=O)Nc2ccc(N3CCOCC3)cc2)cc1 | -17.7% | 6.6 | -2.4% | -0.3% | -1.6 | 4.5
CN1CCN(c2ccnc(-c3ccc(N(C)C)cc3)n2)CC1 | 23.1µM* | · | 23.1µM* | · | · | ·
CC(/C=C1\SC(=S)N(CC(=O)O)C1=O)=C\c1ccccc1 | 9.7% | 9.5 | -12.8% | 4.3% | 3.9 | -9.6
COc1ccc2[nH]c3c(c2c1)CCN1C(=O)C(CC(=O)NCC24CC5CC(CC(C5)C2)C4)C[C@H](C(=O)N2CCOCC2)[C@@]31C (stereo partly specified) | ? | -7.2 | ? | 2.8%[56.1 µM] | -4.8 | ?
CC1CN(C(=O)c2ccccc2Oc2ccccc2)CC(C)O1 (stereo unspecified) | ? | 11.3 | -12.7% | 2.4% | · | 12.4
O=C(Nc1nc(-c2ccccn2)cs1)c1ccc2c(c1)OCCO2 | 3.26µM* | -81.8* | 3.26µM* | · | ? | 54.8
CCOC(=O)COc1c(Cl)cc(C2NC(=S)NC(c3ccccc3)=C2C(C)=O)cc1OC (stereo unspecified) | -27.5% | -15.9 | -14.7% | 5.8% | -17.2 | -95.3*
COc1ccc(C(=O)Nc2ccc3ccccc3c2)cc1 | 3.0% | -1.7 | 3.6% | · | · | -5.0
CCc1ccccc1NC(=O)Cn1nc(-c2cc(C)ccc2C)c2c(c1=O)CCCC2 | 14.6µM* | · | ? | -4.7% | · | ·
Cc1ccc(SCCOCCN2CCc3ccccc3C2)cc1 | 16.4µM* | 2.6 | ? | · | · | 6.1
Cc1cc(NS(=O)(=O)c2ccc3nc(-c4ccccc4)[nH]c3c2)ccc1Br | 14.6µM* | · | ? | 7.5% | · | ·
CCOC(=O)c1sc2nc(OCc3cccnc3)cc(C)c2c1N | ? | -15.2 | ? | · | -4.8 | -50.5*
COc1ccc(C(=O)Nc2cccc(C)n2)cc1S(=O)(=O)N1CCCc2ccccc21 | 16.4µM* | -12.5 | ? | · | -14.5 | ?
Cc1cc(NC(=O)OC2CCCCC2)ccc1[N+](=O)[O-] | ? | 2.5 | -6.6% | 0.8% | -3.6 | -51.2*
COc1cc(C(=O)Nc2cccc(-c3nnc(-c4ccco4)o3)c2)ccc1OC(C)=O | 16.4µM* | -86.4* | 13µM* | 8.7% | ? | -87.9*
FC(F)(F)c1nnc(-c2ccccc2)nc1Oc1ccc(Cl)cc1Cl | ? | -3.8 | ? | -4.0% | -2.5 | -76.6*
Cc1cc(C)cc(Oc2cc(NC(=O)c3cn(C)nc3C)cc([N+](=O)[O-])c2)c1 | 1.41µM* | -3.1 | 2.24µM* | 3.9% | -9.9 | 4.8
CC1(C)CC(=O)c2c(O)cc(OCC(=O)Nc3ccc(CCO)cc3)cc2O1 | 20.6µM* | -0.4 | 14.6µM* | · | -1.6 | -13.1
COc1ccc(S(=O)(=O)N2CCC(C(=O)Nc3ccccc3C)CC2)c2cccnc12 | -19.5% | -11.3 | -23.5% | 7.9% | -15.9 | 7.6
COc1cccc(NC(=O)c2ccc(-c3nc(COc4ccccc4)c(C)o3)cc2)c1 | ? | · | ? | 2.8% | · | ·
O=C(Cn1cnc([N+](=O)[O-])c1)Nc1cc(Oc2ccc(Cl)cc2Cl)cc([N+](=O)[O-])c1 | 16.4µM* | -25.2 | 16.4µM* | 5.5% | -20.3 | -58.0*
COc1cc(NC(=O)c2cc(-c3cccnc3)nc3ccc(Br)cc23)cc(OC)c1 | 20.6µM* | -3.4 | ? | 0.0% | -17.4 | 7.8
Cc1occc1-c1nnc(SCC(N)=O)n1Cc1ccccc1 | 1.7% | -1.2 | 1.0% | 3.9% | -5.0 | -19.2

Source: PubChem BioAssay (National Center for Advancing Translational Sciences (NCATS))
